An excerpt weighted towards active compounds, which were near 7.4% of everything screened.
Luc counter – blocks Kinase-Glo luciferase, a counter-screen artifact | Potency, µM (top dose mostly 38.3 µM), without a hit: at the top dose activity change, negative = inhibition, hits mostly inhibitors | Kinase-Glo luciferase, ATP luminescence, 8 min | 0.28% of 200,000 active | AID 1379 | Q27757; also: % is scaled to controls: 0 for no effect and ±100 for the full control effect; nearly all actives have a fitted effect of over 60% in size
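Compounds were added to a substrate mix at pH 7.2 (50 mM imidazole, 10 uM ATP, within the enzyme's linear range), followed by Kinase-Glo detection reagent; luminescence was measured after 8 minutes at ambient temperature.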
Rab9 promoter act – Rab9 promoter activation. Huh7 Rab9 promoter-luciferase reporter, luminescence, 24 h. Potency, µM (doses to about 9.22 µM), without a hit: top-dose activation, negative = inhibition, most hits filed as activators. 2.8% of 320,000 active; also: % of control where 0% means no effect; nearly all actives have a fitted effect of over 60% in size
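Measured in stably transfected Huh7 cells bearing a Rab9 promoter–luciferase construct: 24 h compound treatment at 37 °C, followed by luminescence detection.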
NPC1 promoter act – activators of NPC1 promoter. AID 485313. 2.4% of 320,000 active. Potency, µM (top dose mostly 9.22 µM), for the others: at the highest dose activation, most hits filed as activators. Huh7 NPC1 promoter luciferase reporter, 24 h; also: % of control where 0% means no effect; nearly all actives have a fitted effect of over 60% in size
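Cells: Huh7 expressing luciferase under the NPC1 promoter, 1500/well. Seeded 2 h, compound added, incubated 24 h at 37 °C. Luciferase reagent, 10 min ambient, then luminescence.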
ELG1 genotox – genotoxicity induction in ELG1-luciferase HEK293T cells; HEK293T ELG1-luciferase reporter, luminescence, 16 h; Potency, µM (series often up to 46 µM), inactives show top-dose activity change, positive = activation, hits mostly activators; 1.3% of 330,000 active; AID 504466; also: % of control where 0% means no effect; nearly all actives have a fitted effect of over 60% in size
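Reporter readout depends on ELG1 protein level, which increases with genetic stress. After 16 hr compound exposure at 37 °C, luciferase activity was quantified using ONE-Glo.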
SMN2 splice up – SMN2 splice variant enhancement; HEK293 SMN2-luciferase splicing reporter, luminescence, 30-36 h; 2.8% of 210,000 active; Potency, µM (top dose mostly 46.1 µM), for inactives: top-dose activity change, positive = activation, usual class: activators; also: % of control where 0% means no effect; nearly all actives have a fitted effect of over 55% in size
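HEK293 cells carry an SMN2 […]–luciferase reporter in which exon 7 inclusion puts luciferase in frame. Cells were plated 10-12 h before compound addition, then incubated 30-36 h at 37C. ONE-Glo luminescence was read; sodium butyrate at 4.5 mM final served as control.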
FLuc modulator – inhibits or activates purified firefly luciferase, miR-21 counter-screen; Potency, µM (doses to about 57.5 µM), for the others: top-dose activity change, negative = inhibition, actives largely listed as inhibitors; AID 588342; purified FLuc, Km substrates, luminescence inhibition; P08659; 6.9% of 360,000 active;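 also: plate controls were vehicle for no effect and reference inhibitor for full effect; nearly all actives have a fitted effect of over 55% in size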
Target sequence (P08659 whole entry, looked up): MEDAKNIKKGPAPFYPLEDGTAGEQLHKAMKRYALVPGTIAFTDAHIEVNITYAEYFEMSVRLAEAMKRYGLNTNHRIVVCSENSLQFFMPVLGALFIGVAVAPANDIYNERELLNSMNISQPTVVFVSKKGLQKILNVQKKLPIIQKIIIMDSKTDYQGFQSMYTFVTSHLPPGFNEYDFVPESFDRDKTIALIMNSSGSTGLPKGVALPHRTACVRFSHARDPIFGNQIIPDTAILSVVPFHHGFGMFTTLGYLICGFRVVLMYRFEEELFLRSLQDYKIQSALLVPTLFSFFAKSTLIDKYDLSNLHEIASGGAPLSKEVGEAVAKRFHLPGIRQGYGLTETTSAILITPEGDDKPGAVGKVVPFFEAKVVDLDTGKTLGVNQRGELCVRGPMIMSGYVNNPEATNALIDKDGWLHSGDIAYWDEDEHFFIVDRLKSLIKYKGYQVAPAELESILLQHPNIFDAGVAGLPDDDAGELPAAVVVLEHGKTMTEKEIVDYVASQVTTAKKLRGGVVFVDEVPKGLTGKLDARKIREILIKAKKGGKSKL
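Purified P. pyralis luciferase, 10 nM final, with Km-level 10 uM D-luciferin and 10 uM ATP in 50 mM Tris acetate pH 7.5, 10 mM Mg acetate, 0.01% Tween-20, 0.05% BSA; 6-point qHTS titration about 60 µM downward; luminescence read.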
Active calls of the source: *; u = inconclusive; x = no result given; [ ] = dose if it differs, or a comment. Calls follow the shape of the dose curve; as a rule, active = well fitted curve in the direction sought with a large enough effect; inconclusive = small, poorly fitted or top-dose-only effect, or another doubt; inactive = no such curve, though single readings can be large; an effect the other way counts as inactive or inconclusive. Potency is read from the fitted curve at half-maximal effect.

SMILES	Luc counter	Rab9 promoter act	NPC1 promoter act	ELG1 genotox	SMN2 splice up	FLuc modulator
CC(=O)N1CCc2c(sc3c2c(=O)n(CCc2ccccc2)c(=O)n3Cc2cccc(C)c2)C1	x	x	x	x	-1.5%	5.6%
COC(=O)C1CCN(c2ccc([N+](=O)[O-])cc2[N+](=O)[O-])CC1	3.0%	-0.3%	-4.0%	2.6%	x	-2.6%
Cc1ccc(Cl)cc1N1CCN(C(=O)c2cnc(N3CCOCC3)c3ccccc23)CC1	x	x	x	x	x	-9.6%
O=C(NNC(=O)c1cc(-c2ccco2)nc2ccccc12)c1ccccc1	x	2.9%	-1.6%	-5.1%	x	19µM*
COc1ccccc1NC(=O)COc1ccccc1C(=O)c1cnn(-c2ccccc2)c1	-2.1%	17.4%	18.5%	u	u	10.7µM*
CCOC(=O)c1c(C)c(-c2ccccc2)n(CC(=O)NCCc2cccc(C)c2)c1C	x	x	x	x	7.9%	-1.7%
O=C(NCCOc1ccccc1F)c1cc(F)c(F)cc1Cl	-6.2%	1.41µM*	0.708µM*	u	2µM*	3.01µM*
O=C(O)COc1ccc(NC(=O)c2ccc(NC(=O)c3ccco3)cc2)cc1	0.2%	10.5%	1.8%	-1.3%	-0.1%	u
COc1cccc(C=Nc2ccc(N3CCOCC3)cc2)c1O	x	15.3%	3.7%	-3.0%	x	12µM*
COC(=O)c1ccc(N2NC(=O)/C(=C/c3cc(OC)c(OC)c(OC)c3)C2=O)cc1	x	-0.6%[1.84 µM]	-0.7%	11.7%	x	19µM*
CCOc1ccc(NCC(=O)N/N=C/C=C/c2ccccc2)cc1	5.4%	-3.1%	2.3%	2.9%	-3.8%	13.5µM*
COc1ccccc1C(=O)Nc1cccc(OCc2cc(=O)n3ccccc3n2)c1	x	x	x	x	x	7.57µM*
O=S(=O)(NCCc1nnc2ccc(SCc3c(F)cccc3Cl)nn12)c1ccccc1	x	x	x	x	x	-13.4%
COc1ccc(C)cc1NC(=O)CN(c1cc(C(F)(F)F)ccc1Cl)S(C)(=O)=O	x	x	x	x	-10.4%	-9.3%
CCn1c(C)c(C)c2cc(C(=O)NCC(C)c3ccccc3)ccc21 (stereo unspecified)	x	x	x	x	x	-6.0%
C/C(=N\NC(=S)Nc1cc(S(=O)(=O)N2CCOCC2)ccc1Cl)c1ccccc1F	3.6%	-14.7%	-5.2%	7.9%	-82.3%	26.9µM*
COC(=O)C1CCN(c2csc3ccc(Cl)cc3c2=O)CC1	x	x	x	x	x	7.57µM*
COC(=O)c1ccccc1NC(=O)N1CCC(n2c(C)nc3cccnc32)CC1	x	x	x	x	x	-4.9%
CCCCCCCCCCCCCCCCOC[C@H](COP(=O)([O-])OCC[N+](C)(C)C)OC(=O)NC	2.2%	x	x	x	2.7%	x
COc1ccc(C(=O)COC(=O)c2cc(-c3cccs3)nc3ccccc23)cc1	x	x	x	x	-9.3%	2.69µM*
COc1ccc(S(=O)(=O)Nc2ccccc2OC)cc1NC(=O)c1cc2ccccc2oc1=O	x	3.98µM*	3.98µM*	u	x	12µM*
CCOc1cccc2cc(C(=O)NCc3ccccc3)c(=N)oc12	x	0.7%	-1.1%	16.0%	x	16.9µM*
CCOc1ccc(NC(=O)CSc2oc(-c3ccc(F)cc3)nc2S(=O)(=O)c2ccc(C)cc2)cc1	x	x	x	x	1.8%	1.0%
COC(=O)N/N=C(\C)c1ccc(-n2ccnc2)cc1	-5.3%	17.3%	-3.7%	5.4%	13.7%	-12.9%
COc1ccc(-c2coc3c(CN4CCOCC4)c(O)ccc3c2=O)cc1	x	-0.8%	2.5%	5.1%	x	-1.7%
SMILES	Luc counter	Rab9 promoter act	NPC1 promoter act	ELG1 genotox	SMN2 splice up	FLuc modulator
Cc1nnc(SCC(=O)Nc2cccnc2Cl)s1	x	-1.0%	-0.4%	-1.3%	x	6.8%
O=C(Oc1ccc2ccc(O)cc2c1)C1CCCCC1	3.4%	-4.0%	0.6%	-4.5%	1.4%	16.9µM*
Cc1csc2nc(COC(=O)c3ccc(NC(=O)c4ccccc4Br)cc3)cc(=O)n12	x	x	x	x	x	-9.1%
COc1ccc(NC(=O)Nc2cc(C)ccc2OC)cc1	u	-5.2%	0.4%	20.6%	-9.7%	u
Cc1[nH]c2ccccc2c1/C=N/NC(=O)CNC(=O)c1cccs1	x	0.8%	1.7%	-6.3%	x	4.0%
COc1ccccc1CNC(=O)c1c(O)nc2c(C)cccn2c1=O	x	x	x	x	-3.8%	-3.5%
Cc1cc(NC(=O)NC(=O)c2ccccc2F)no1	x	3.55µM*	u	u	x	u
COc1ccc(Br)c2c1-c1nc(NC(=O)c3cccc(C)c3)sc1C2	x	x	x	x	6.5%	-7.8%
CC(=O)Nc1ccc(C23CC4CC(CC(C4)C2)C3)cc1	x	2.5%	u	9.3%	x	15.1µM*
CCC(=O)OCC(=O)c1cc(C)n(-c2ccc(Br)cc2)c1C	-6.1%	-2.5%	-5.0%	-4.3%	-28.1%	4.26µM*
COc1ccc(Cc2nc3ccc(C(=O)NCCc4ccc(Cl)cc4)cc3o2)cc1	x	x	x	x	x	3.2%
O=C(NOCc1ccccc1)c1ccc([N+](=O)[O-])cc1	x	1.26µM*	u	u	x	3.79µM*
COc1ccccc1C(=O)Nc1cc2ccccc2oc1=O	-17.1%	3.98µM*	5.62µM*	2.82µM*	u	u
Cc1ccc(NC(=O)Cn2nnc(C(=O)NCCc3ccccc3)c2N)cc1	x	x	x	x	5.6%	0.7%
COc1ccc(C2=NC(c3ccccc3)CO2)cc1 (stereo unspecified)	-11.6%	3.55µM*	3.16µM*	u	u	1.51µM*
COc1cc(/C=N/NC(=O)c2nc(-c3ccccc3)n(-c3ccccc3)n2)ccc1O	0.1%	0.6%	2.7%	1.4%	-8.6%	u
Cc1cccc(-n2nnc(C(=O)NCc3ccc4c(c3)OCO4)c2N)c1	-2.2%	7.0%	6.7%	-2.8%	5.7%	1.8%
CCOc1ccc(-c2cc(CCCC(=O)NCCc3cc(OC)c(OC)c(OC)c3)no2)cc1	x	x	x	x	-17.4%	13.5µM*
COc1ccc(Cl)cc1Nc1nc(-c2sc(NC(=O)c3ccccc3)nc2C)cs1	-5.5%	-2.6%	-8.0%	-5.0%	-36.4%	0.3%
CCOc1cccc2cc(C(=O)NCc3ccc(F)cc3)c(=N)oc12	x	-2.0%	-3.0%	u	x	15.1µM*
Cc1ccccc1CC(=O)Nc1ccc2c(C)cc(=O)oc2c1	x	-0.7%	-2.2%	3.3%	x	-0.7%
O=C(Cc1cn2ccsc2n1)OCc1ccccc1	-1.7%	14.9%	8.3%	u	23.2%	-28.2%
Cc1onc(-c2ccccc2Cl)c1C(=O)Nc1nc2ccc(S(C)(=O)=O)cc2s1	0.0%	0.0%	-1.2%	-2.3%	0.8%	12µM*
COC(=O)c1cc(-c2ccc(C)cc2)n[nH]1	-1.4%	u	15.5%	u	x	23.9µM*
Cc1cccc(C(=O)Nc2ccc(S(=O)(=O)N3CCC(c4nc5ccccc5s4)CC3)cc2)c1	x	x	x	x	x	-0.9%

Screening results (PubChem)
